# Screening data (PubChem)
# The full list was thinned out, with hits kept by preference.
# Pf Dd2 growth – qHTS Primary assay for Inhibitors of Plasmodium falciparum Dd2 growth in vitro; hit rate 4.3% among 120,000; Potency, µM (top dose mostly 28.9 µM), for the others: top-dose activity, negative = inhibition, usual class: inhibitors; P. falciparum Dd2 growth, SYBR Green, 72 h; active means well fitted inhibition curve with a large enough effect;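 further: plate controls were DMSO vehicle for no effect and reference drug for full effect; nearly all actives have a fitted effect of over 65% in size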
#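 Infected erythrocytes (Dd2, 0.3% parasitemia, 2.5% hematocrit final) are added to compound in RPMI-1640/Albumax II medium, grown 72 h at 37C in low oxygen, then lysed with saponin/Triton-X containing SYBR Green and read by fluorescence.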
# Numbers without * were called inactive; i = inactive; [ ] = dose if it differs, or a comment. Potency means the concentration at half of the fitted maximal effect.
SMILES,Pf Dd2 growth
Cc1ccc(CN2C(=O)[C@@H]3C[C@@H](O)CN3C3(CN(Cc4cccnc4)C3)C2=O)o1,-22%[44.1 µM]
CCOC(=O)c1c(-c2ccc(C)cc2)csc1NC(=O)c1cc(=O)c2cc(Cl)ccc2o1,i
Cc1cc(Cl)ccc1NC(=O)C1CCN(C(=O)c2ncn3c2COC(c2ccc(F)cc2)C3)CC1 (stereo not given),i
CCc1ccc(-c2nc3cc(NC(=O)c4ccc(C)c(C)c4)ccc3o2)cc1,-12%
Cc1cccc(Cn2c(-c3cccs3)nc3ccccc32)c1,-9%
COc1ccc(-c2cc3ccc(O)c(CN4CCC(C)CC4)c3oc2=O)cc1,2.2µM*
C#CCNC(=O)C1CCc2nnc(-c3ccc(Cl)nc3)n21 (stereo not given),33%
COc1ccc(CC(=O)NC2CCN(c3cc(-c4ccc(Cl)cc4)[nH]n3)CC2)cc1,-15%
CO[C@H]1[C@H](NC(=O)c2cc3ccccc3n2C)c2ccccc2C12CCNCC2,7.9µM*
CCc1ccccc1Nc1cc(C(=O)NCc2ccc(C)cc2)c2ccccc2n1,-22%
CS(=O)(=O)c1ncc(Cl)c(C(=O)Nc2c(C(=O)Nc3ccccc3)oc3ccccc23)n1,i
COc1cccc(CSc2nc3n(n2)C(c2ccc(C(=O)O)cc2)C(C(=O)Nc2ccccc2)=C(C)N3)c1 (stereo not given),9%
CCC1Oc2ccc(NC(=O)Cc3ccccc3)cc2CN(Cc2cccc(OC)c2)C1=O (stereo not given),-18%
O=C1CC(c2ccccc2)N(Cc2ccncc2)CCCN(C(=O)c2ccc3ccccc3n2)CCN1 (stereo not given),-7%
COc1ccc(-c2noc(N3CCC(C(=O)N4CCN(c5cccc(C)c5C)CC4)CC3)n2)cc1,32%
COc1ccc(CNC(=O)CN2C(=O)NC3(CCC(C)CC3)C2=O)cc1 (stereo not given),17%
CC(C)C1CN(C(=O)CNC(=O)N(C)C)CCCN1Cc1ccc(F)cc1 (stereo not given),-19%
Cn1c(=O)c2c(-c3ccccc3)n(CCCO)cc2n(C)c1=O,3%
CN1CCC(C(=O)N2Cc3ccccc3CC3(CCN(Cc4ccc(O)cc4)C3)C2)CC1 (stereo not given),0%
O=C(NCCc1ccccc1)c1cnn(-c2ccc(F)cc2)c1-n1cccc1,4%
Cn1c(CN2CCC3(CCNCC3)C2)nc2ccccc21,-5%
COC(=O)[C@@H]1Cc2c([nH]c3ccccc23)[C@H]2C[C@@H](NCc3cccnc3)C[C@@H](c3ccc(F)c(F)c3)N21,-12%
Cc1ccc(Cl)cc1Nc1nn2c(=O)c3ccc(C(=O)NCc4cccs4)cc3nc2s1,i
Cc1cccc(-c2nc(CCNC(=O)Cc3ccc(F)cc3)cs2)c1,i
COc1ccccc1C(=O)N1CCC(c2c[nH]c3ccccc23)(c2c[nH]c3ccccc23)CC1,3.5µM*
SMILES,Pf Dd2 growth
CCCc1noc(-c2cccn3c(CNC(=O)Cc4ccc(Cl)cc4)nnc23)n1,-1%
Cc1ccc(NC(=O)Cn2c(=O)n(Cc3ccco3)c(=O)c3ccc(C(=O)NC4CCCC4)cc32)c(C)c1,1%
Cc1nc(-c2ccc(Cl)cc2)n(Cc2ccccc2)c(=O)c1CCO,-21%
CCN(CC)C(=O)Cn1c(=O)n(Cc2ccc(C(=O)NCCCOC)cc2)c(=O)c2ccccc21,14%
O=C1NC2(CCN(C(=O)c3ccccc3)CC2)COc2ccccc21,i
CCCN(CCC)CCCNC(=O)c1cc2c(-c3ccc(Cl)cc3)nn(C)c2s1,8.9µM*
C[S+](=O)([O-])c1ccc(-c2nc(C(=O)NC3CC3)n3ccccc23)cc1,i
O=C(NCC1CN([S+](=O)([O-])c2cccnc2)CC12CN(c1ccccc1)C2)Nc1ccccc1 (stereo not given),i
COc1ccc(-c2cc(C(F)(F)F)nc(SCC(=O)N3CCCCC3C)n2)cc1OC (stereo not given),92%
CN(C)CCN(Cc1ccco1)C(=O)c1oc2ccccc2c1NC(=O)c1ccccc1,11µM*
Fc1ccc(NCc2ccccc2-c2nnc(-c3ccccc3Cl)o2)cc1,13µM*
COc1ccc([S+](=O)([O-])c2nnn3c2nc(NCc2ccncc2)c2ccccc23)cc1,-15%
COC(=O)c1ccc2c(c1)N(Cc1ccc(Cl)cc1)C(=O)c1ccccc1S2,24%
Cc1ccccc1-c1nnc(CN2CCN(c3cc(Cl)ccc3C)CC2)o1,-10%
COC(=O)CC(=O)CSc1nc2cc(C(=O)NCC(C)C)ccc2c(=O)n1CCc1ccccc1,11µM*
Cc1ncccc1C(=O)NC(CC(C)C)c1nnc2n1CCNCC2 (stereo not given),2%
CO[C@@](C(=O)N1CCOC[C@H]1c1ncc(-c2ccccc2)[nH]1)(c1ccccc1)C(F)(F)F,i
CCNC(=O)c1c(C)oc2c1CN(Cc1ccc(Br)o1)CC2,7.9µM*
COc1ccccc1NC(=O)N1CC(c2nnc(-c3ccncc3)o2)C2(CCOCC2)C1 (stereo not given),14%
COc1ccc(-n2ncc(C(=O)Nc3ccc4c(c3)OCO4)c2C2CCN(C(=O)OC(C)(C)C)CC2)cc1,6.3µM*
CC(C)CC(=O)N1[C@@H]2CC[C@H]1CC(NC(=O)c1ccc(F)cc1)C2 (stereo not given in full),-18%
Cc1cnc(-c2ccccc2)n1C1CCCNC1 (stereo not given),6.3µM*
CCOC(=O)c1cnc(N2CCN(c3ccc(OC)cc3)CC2)c2ccccc12,12%
Cc1c(CN(C)c2cc(C3CC(O)C3)nc(N)n2)[nH]c2ccccc12 (stereo not given),-16%
C=Cc1ccc(CSc2nc(-c3ccc(OC)cc3)nc3c2Cc2c(CO)cnc(C)c2O3)cc1,3.2µM*
SMILES,Pf Dd2 growth
COc1ccccc1NS(=O)(=O)c1cc2c(cc1Cl)NC(=O)CO2,8.9µM*
COc1ccc(S(=O)(=O)N2CCC(c3nnnn3-c3ccccc3)CC2)cc1OC,-20%
COc1ccc(C(=O)/C=C/c2cn(CC(O)CN3CCc4ccccc43)c3ccccc23)cc1 (stereo not given),-3%
CC1=C[C@@H](CNC(=O)CCC(=O)O)[C@H](C(C)C)C[C@H]1Cc1nc2ccc(C)cc2[nH]1,3%[44.1 µM]
COc1cccc(CNC(=O)Cc2csc3ccccc23)c1OC,36%
O=C(COc1ccc(-c2nnc3n2CCCC3)cc1)Nc1ccc(F)cc1,5.6µM*
CC1=C(C(=O)N2CC(c3noc(COc4ccc(C)cc4)n3)C2)C2(CCCCC2)OC1=O,-35%
COc1cc(Cl)c(C)cc1NC(=O)Cn1ccn2nc(-c3ccc(F)cc3)c(CO)c2c1=O,i
CN(C)C(=O)N1C[C@@H]2CN(C3CCOCC3)C[C@]2(C(=O)O)C1,-2%
CC(C)CCNC1(Cc2cc(-c3ccc(F)cc3)on2)COC1,-13%[44.1 µM]
COc1ccc(C2CC(=O)c3c([nH]c(C(=O)OC4CCC(C)CC4)c3C)C2)cc1OC (stereo not given),-16%
CCCCNC(=O)CN1C(=O)NC2(CCOCC2)C1=O,8%
Cc1ccc(NC(=O)C(=O)NCC(c2cccnc2)N2CCN(Cc3ccccc3)CC2)cc1Cl (stereo not given),3.5µM*
O=C(c1ccc(Cl)nc1)N1CCC(N2CCCNC2=O)CC1,-11%[44.1 µM]
CCC(CC)NCc1cccnc1Oc1ccccc1,13µM*
CC(=O)NC[C@H]1Cn2ccnc2CO1,6%[76.6 µM]
Cc1cc2nc3n(c(=O)c2n1CC(=O)NCCc1ccc(Cl)cc1)CCCC3,i
COc1cccc(CN2CCn3c(nnc3[C@@H]3C[C@@H](O)CN3C)C2)c1,-14%
Cc1ccc(Nc2cc(C)c(C#N)c3nc4ccccc4n23)c(C)c1,i
CCCCNC(=O)c1c(OCC(C)C)cc(=O)n2c1CCCCC2,2%
COc1cc(OC)cc(-c2nc3nc(C)c(CCC(=O)Nc4cc(C)cc(C)c4)c(C)n3n2)c1,8.9µM*
CCOc1ccc(-c2nnc(SCC(=O)NCCc3ccc(OC)c(OC)c3)nc2-c2ccc(OCC)cc2)cc1,-26%
